Our source for the growth values is PubChem BioAssay (NCI).

Molecules are shown by their SMILES. About 83,000 compounds went through this panel and 20% of them were active in at least one assay; those are over-represented in the sample as a whole.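 Values shown are percent growth following 48 h exposure of cells in 96-well plates to a single concentration of compound; below 10 was considered active.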 A number with no mark means an inactive call. The source made the active and inactive calls.

Holding throughout (assay): NCI-60 one-dose screen, 48 h (100 = growth as untreated, 0 = no growth, -100 = all killed)
Conditions in all cases: 10 µM unless noted

In experiment [1] the test system is T-47D breast.
Experiment [2] has as its system BT-549 breast.
In experiment [3] the test system is MDA-MB-435 melanoma.
The subject of experiment [4] is SW-620 colon.
In experiment [5] the test system is MCF7 breast.
Experiment [6] concerns HCT-116 colon.
The test system of experiment [7] is HCC-2998 colon.
Experiment [8] relates to KM12 colon.

In the case of `C=C(C)[C@@H]1CC[C@]2(C(=O)N3CCOCC3)CC[C@]3(C)[C@H](CC[C@@H]4[C@@]5(C)C/C(=C/c6ccncc6)C(=O)C(C)(C)[C@@H]5CC[C@]43C)[C@@H]12`, the growth in experiment [1] was 26.5%; in experiment [2], 73.4%; in experiment [3] it was 62.3%; in experiment [4], 50.3%; in experiment [5] it was 28.9%; in experiment [6] it was 32.4%. The growth in experiment [7] is 58.7%.
For the compound `O=S(=O)(c1ccccc1)n1cc2c(c1)-c1nc(Nc3ncccn3)sc1CC2`, the growth in experiment [1] was 53%; in experiment [2], 63.8%; in experiment [3] it was 61.5%; in experiment [4] it was 65.1%; in experiment [5], 49.5%; in experiment [6], 23.1%. Moreover, in experiment [7], the growth is 85%.
Consider `CN1C(=O)/C(=C\c2c(Cl)cccc2Cl)c2ccccc21`, for which the growth in experiment [1] was 90.3%; in experiment [2], 98.7%; in experiment [3], 7.16% (active); in experiment [4], 66.3%; in experiment [5], 68.7%; in experiment [6] it was 91.9%. Besides, the growth in experiment [7] is 80.4%.
As for `CCOC(=O)c1ccc2c(c1)nc(-c1ccccc1)n2C1CCCCC1`, the growth was 66.8% in experiment [1]; 93% in experiment [2]; 102% in experiment [3]; 111% in experiment [4]; 93.3% in experiment [5]; 63.7% in experiment [6]. The growth in experiment [7] was 91.6%.
As to `COc1cc(C2CC(c3ccc(Nc4nc(Nc5ccc(Cl)cc5)nc(Nc5ccc(Cl)cc5)n4)cc3)=NN2C(C)=O)cc(OC)c1OC` (configuration not stated), the growth in experiment [1] was 69.2%; in experiment [2], 104%; in experiment [3], 89.1%; in experiment [4] it was 106%; in experiment [5], 89%; in experiment [6], 84.9%. The results for the growth in experiment [7] and in experiment [8] were 100% and 106%, respectively.
Consider `NNc1nc(-c2cccnc2)nc2c1sc(=S)n2-c1ccccc1`, for which the growth was 62.9% in experiment [1]; 72.7% in experiment [2]; 112% in experiment [3]; 102% in experiment [4]; 92.5% in experiment [5]; 76.4% in experiment [6]. Further, in experiment [7], the growth was 108%.
For `Cc1c(-c2ccc(O)cc2)n(Cc2ccc(OCCN3CCCCCC3)cc2)c2ccc(O)cc12`, the growth was 58.4% in experiment [1]; 84% in experiment [2]; 79.6% in experiment [3]; 66.3% in experiment [4]; 11.6% in experiment [5]; 59.1% in experiment [6]. Moreover, the growth in experiment [7] is 114%.
As to `CC(C)c1ccc(-n2c(=S)[nH]c3sc4cc(O)ccc4c3c2=O)cc1`, the growth in experiment [1] was 105%; in experiment [2] it was 91.4%; in experiment [3] it was 100%; in experiment [4], 96.9%; in experiment [5] it was 90.1%; in experiment [6], 98.4%. For the same compound, in experiment [7], the growth was 103%.
With `Nc1nc(-c2ccc(Cl)cc2)nc2c1sc(=S)n2-c1ccccc1`, the growth is 14.8% in experiment [1]; 54.9% in experiment [2]; 57.4% in experiment [3]; 55.3% in experiment [4]; 57.6% in experiment [5]; 20.1% in experiment [6]. Also, the growth in experiment [7] was 72.3%; in experiment [8] it was 36%.
In the case of `O=S(=O)(NCCNc1nccc(-c2c(-c3ccc(F)c(O)c3)nc3occn23)n1)c1ccc(Cl)cc1`, the growth was 92.3% in experiment [1]; 107% in experiment [2]; 38.6% in experiment [3]; 112% in experiment [4]; 71.6% in experiment [5]; 60.9% in experiment [6]. Besides, the growth in experiment [7] is 102%.
As for `O=C(Nc1nc2ccc(C(=O)N3CCN(/C=C/c4ccccc4)CC3)cc2s1)c1ccc(NCCc2ccccc2)c([N+](=O)[O-])c1`, the growth in experiment [1] is 43.2%; in experiment [2], 71.9%; in experiment [3], 55.8%; in experiment [4], 4.25% (active); in experiment [5], 16%; in experiment [6], 11.2%. Also, the growth in experiment [7] was 76.9%.
Turning to `CC(C)c1ccc(C(=O)Nc2sc3c(c2C(N)=O)CCC(=O)C3)cc1`, the growth in experiment [1] is -15.8% (active); in experiment [2], -21.9% (active); in experiment [3], -11% (active); in experiment [4] it was -43.4% (active); in experiment [5], 5.13% (active); in experiment [6], -41.1% (active). Besides, the growth in experiment [7] is 14.9%.
For `C#Cc1c2c(c(OC)c3c1OCO3)[C@H]([C@H]1OC(=O)c3c1ccc(OC)c3OC)N(C)CC2`, the growth is 86.7% in experiment [1]; 90% in experiment [2]; 7.84% (active) in experiment [3]; 84.5% in experiment [4]; 55.5% in experiment [5]; 89.8% in experiment [6]. For the same compound, the growth in experiment [7] is 86.4%; in experiment [8] it was 59.9%.
As for `Cc1cn(-c2cc(NC(=O)c3cncc(C#Cc4cnc(N)c5ncccc45)c3)cc(C(F)(F)F)c2)cn1`, the growth was 83.6% in experiment [1]; 75.3% in experiment [2]; 55.5% in experiment [3]; 62.6% in experiment [4]; 73.9% in experiment [5]; 35.6% in experiment [6]. Moreover, the growth in experiment [7] is 79.8%.
Consider `CCN(CC)Cc1cc(C=C2C(=O)NC(=S)NC2=O)cc(OC)c1O`, for which the growth in experiment [1] was 114%; in experiment [2], 110%; in experiment [3], 105%; in experiment [4], 107%; in experiment [5], 97.6%; in experiment [6], 114%. In experiment [7], the growth was 118%.
As for `O=C(/C=C/c1cn(-c2ccccc2)nc1-c1ccc(Cl)cc1)c1ccc(F)cc1`, the growth was 38.9% in experiment [1]; 96% in experiment [2]; 326% in experiment [3]; 75.4% in experiment [4]; 41.8% in experiment [5]; 41.1% in experiment [6]. Also, the growth in experiment [7] is 186%.
With `CCOC(=O)C1=C(c2ccccc2)N=C2SC=C(c3ccc(Cl)cc3)N2C1c1ccc(Br)cc1` (configuration not stated), the growth in experiment [1] is 52.2%; in experiment [2], 84.3%; in experiment [3] it was 94.3%; in experiment [4] it was 78.9%; in experiment [5], 75.2%; in experiment [6] it was 64.9%. For the same compound, the growth in experiment [7] is 90.5%.
